Bioassay records from PubChem.
Sampled rows, rich in hits. Any-hit rate of the full collection: about 2.1%.
aSyn yeast inh = qHTS of alpha-syn Inhibitors; Yeast expressing alpha-synuclein, growth rescue, BacTiter-Glo, 24 h; Potency, µM (highest dose often 46.1 µM), for inactives: top-dose growth rescue (activation), actives largely listed as activators; 0.14% of 370,000 active; AID 652106, 2013; also: % of control where 0% means no effect; nearly all actives have a fitted effect of over 65% in size
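Rescue of yeast growth: cells expressing toxic alpha-synuclein, induced in galactose at OD600 0.02, incubated with compound 24 h at 30 C. ATP luminescence quantified growth; inhibitors of toxicity appear as activators.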
FUS yeast rescue = qHTS for Suppressors of FUS Proteinopathy: Primary screen using FUS-linked yeast assay. 0.24% of 390,000 active. S. cerevisiae FUS-expressing, growth rescue, OD600, 24 h. Potency, µM (titrated, usually from 76.6 µM), hits mostly activators;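 also: plate controls were DMSO vehicle for no effect and reference control for full effect; nearly all actives have a fitted effect of over 55% in size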
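Yeast FUS proteinopathy model; galactose-induced FUS (2%), starting OD 0.005. Cpds in dilution series, 24hr, 30C, 99% humidity. Abs 600 nm growth. Pos ctrl CP55940 (top 92uM final); neg ctrl DMSO.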
TDP43 rescue = qHTS of TDP-43 Inhibitors; 1.8% of 410,000 active; Potency, µM (titrated, usually from 46.1 µM), without a hit: at the top dose growth rescue (activation), hits mostly activators; TDP-43 expressing yeast growth rescue, BacTiter-Glo, 24 h; also: % of control where 0% means no effect; nearly all actives have a fitted effect of over 50% in size
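Growth rescue of TDP-43-toxic yeast measured as ATP luminescence (BacTiter-Glo). Cells grown to mid-log in raffinose, induced in galactose at OD600=0.02, exposed to compound 24 hr at 30 deg C.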
Abeta yeast res = qHTS for compounds that reverse cellular toxicity of Amyloid beta (A-beta) peptide in yeast: Primary Screen; 0.063% of 410,000 active; yeast expressing A-beta42, growth rescue, OD600, 48 h; response scale: 0% DMSO, 100% iron-clioquinol control; Potency, µM (top dose mostly 46.1 µM), hits mostly activators; also: nearly all actives have a fitted effect of over 55% in size
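Growth rescue measured by 600 nm absorbance after 48 h yeast culture at 30 C with compound. Values normalized between DMSO and an equimolar ferric chloride plus clioquinol control.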
* marks the source's active call; other numbers are inactive results; i = inactive; ? = inconclusive; nt = no result given. Calls follow the shape of the dose curve; as a rule, active = well fitted curve in the direction sought with a large enough effect; inconclusive = small, poorly fitted or top-dose-only effect, or another doubt; inactive = no such curve, though single readings can be large; an effect the other way counts as inactive or inconclusive. Potency is read from the fitted curve at half-maximal effect.

SMILES | aSyn yeast inh | FUS yeast rescue | TDP43 rescue | Abeta yeast res
O=C(CNc1cccc([N+](=O)[O-])c1)N/N=C/c1ccc([N+](=O)[O-])o1 | 4% | i | 3% | i
O=C(C[N+]1(CCO)CCOCC1)c1cccs1 | -9% | nt | nt | nt
COc1ccc2nc(N3CCC(O)CC3)c(C#N)cc2c1 | 4% | i | 3% | i
COC(=O)c1cc(S(=O)(=O)N2CCN(c3cccc(C(F)(F)F)c3)CC2)cn1C | nt | i | nt | nt
CCc1nnc(NC(=O)CSc2nccn2Cc2ccc(F)cc2)s1 | -6% | i | -14% | i
O=C1c2c(O)ccc(O)c2C(=O)c2c(NCCNCCO)ccc(NCCNCCO)c21 | -20% | 28µM* | 0% | i
C#CCN(C[C@@H]1[C@@H](OC(=O)NCc2ccco2)[C@@H](OC(=O)NCc2ccco2)Cn2c(=O)ccc(=O)n21)S(=O)(=O)c1ccc(C)cc1 | -7% | ? | 21% | i
O=C(COC(=O)C12CC3CC(CC(C3)C1)C2)Nc1ccc(OC(F)F)cc1 | nt | i | 18µM* | ?
CCNc1nc(NC(C)C)nc(SCCOc2ccc(C)cc2)n1 | -12% | i | 13µM* | i
O=C(CN(CCc1ccccc1)S(=O)(=O)c1ccc(F)cc1)N1CCOCC1 | nt | i | nt | nt
CCOC(=O)c1c(-c2ccccc2)nnn1-c1nc(OCC)nc(N2CCCCC2)n1 | -26% | i | 22µM* | i
O=C(CNc1cccc2ccccc12)N/N=C/c1ccc([N+](=O)[O-])o1 | 19% | i | 20µM* | i
O=C(c1cc2ccccc2[nH]1)c1cc2cc(O)ccc2[nH]1 | -3% | nt | nt | nt
COC(=O)[C@]12C[C@H](CC(=O)N3CCSCC3)C(=O)N(Cc3ccc(Cl)cc3Cl)C1=C[C@H](C(C)C)O[C@@H]2C1CC1 | nt | i | nt | nt
Cc1ccnc(Sc2ccc([N+](=O)[O-])cc2[N+](=O)[O-])n1 | -13% | i | 20µM* | i
Cn1cccc1C(=O)N1CCN(S(=O)(=O)c2cccs2)CC1 | nt | i | nt | nt
O=C(CSc1nnc(-c2ccccc2)n1-c1ccc(Cl)cc1)Nc1cccc2ccccc12 | nt | i | nt | nt
O=C(/C=C/c1ccccc1)NC(=S)NNC(=O)c1ccco1 | 3.5µM* | ? | 11µM* | i
Cc1c(C(=O)N2CCN(S(=O)(=O)c3ccccc3F)CC2)oc2c(Cl)cccc12 | 0% | ? | 14µM* | i
Cc1cccc(OCCCC(=O)NNC(=O)c2ccccn2)c1 | ? | i | 22µM* | ?
NNC(=O)c1ccc(COc2ccc3c(c2)CCC3)cc1 | -20% | ? | 18% | i
NS(=O)(=O)c1ccc(NC(=O)CSc2nc3ccccc3c(=O)n2-c2ccc(Br)cc2)cc1 | nt | i | nt | nt
COc1ccc(OC)c(CCNC(=O)Cn2ccc3cc(S(=O)(=O)N4CCCCC4)ccc32)c1 | nt | 35µM* | -2% | i
CCc1ccc(C(C)NC(=O)c2cc(C)oc2C)cc1 (configuration not stated) | 15% | i | 13µM* | i
Cc1nc(Cl)sc1C(=O)Nc1ccc(C(C)(C)C)cc1 | -12% | i | 11µM* | i
SMILES | aSyn yeast inh | FUS yeast rescue | TDP43 rescue | Abeta yeast res
CCOCCCNc1ncnc2c1cnn2-c1ccc(C)c(C)c1 | nt | i | 11µM* | i
CN1C(=O)CC(c2ccco2)Sc2ccccc21 (configuration not stated) | -1% | ? | 3% | i
O=[N+]([O-])c1ccc(CNc2cccc(F)c2)s1 | 19% | i | 11µM* | ?
N#CN=c1snc(-c2ccccc2)n1-c1ccc(Cl)cc1 | -11% | nt | nt | nt
Cc1cccc(C)c1NC(=O)C1CCCN1S(=O)(=O)c1cccc2cccnc12 (configuration not stated) | nt | i | nt | nt
O=C(Cc1ccc(F)cc1)Nc1nccs1 | -10% | i | 9% | i
CN1CC=C(c2ccccc2)N(c2ccc(Cl)cc2)C1=O | nt | i | nt | nt
Cc1ccc(Cn2c(CNC(=O)c3ccccc3Br)nc3cccnc32)cc1 | nt | i | 11µM* | i
c1ccc(-c2nnc(CN3CCN(c4ccccc4)CC3)o2)cc1 | -1% | i | 24% | i
Cc1cccc(N(C)C(=O)CN(C)S(=O)(=O)c2ccc3[nH]c4c(c3c2)CCCC4)c1 | nt | 32µM* | 27% | i
FC(F)(F)c1cccc(N2CCN(c3nc4ccccc4n4cnnc34)CC2)c1 | nt | i | 22µM* | i
O=C(Nc1ccc(F)cc1)C(c1cc2ccccc2o1)N1CCN(C(=O)c2ccco2)CC1 (configuration not stated) | 1% | 22µM* | -3% | i
O=C(CSc1ncc(-c2ccccc2)[nH]1)Nc1ccccc1 | -5% | i | 0% | i
COc1ccccc1Cc1c(-c2ccccc2)nc2ccc(Br)cn12 | -1% | i | 35µM* | i
Cn1cc(C(=O)CCl)c2ccccc21 | -22% | i | 16µM* | i
COc1cc(-c2nnc(SCC(=O)NN=Cc3c[nH]c4ccccc34)n2-c2ccccc2)cc(OC)c1OC | nt | i | nt | nt
COCCN=c1scc(-c2cc(OC)c(OC)c(OC)c2)n1/N=C/c1c(C)[nH]c2ccccc12 | -18% | 13µM* | 22µM* | i
Fc1ccc(Nc2ncnc3c2nc2n3CCCCC2)c(F)c1 | nt | i | 11µM* | i
COc1ccc(C(C)C)cc1S(=O)(=O)NCCc1c(C)[nH]c2c(Cl)cccc12 | nt | i | 6.3µM* | i
COC1OC(c2ccccc2)=C(c2ccc(C(N)=O)cc2)c2ccc(F)cc21 (configuration not stated) | -1% | i | 1% | i
CCc1ccc(N2C(=O)Cc3c2nc(N)c(C#N)c3N)cc1 | -6% | 25µM* | 0% | i
Cc1cc(Cl)ccc1-c1nc(NCc2ccccc2)nc2ccsc12 | 24% | i | ? | i
COc1ccc(CN(CC#Cc2ccccc2)Cc2ccccc2)c(OC)c1 | nt | i | nt | nt
Cc1ccc(NC(=O)c2cccs2)cc1 | -27% | 28µM* | -23% | i
NS(=O)(=O)c1ccc(OCCCN2CCC(C(O)(c3ccccc3)c3ccccc3)CC2)cc1 | nt | i | nt | nt
